Rab9 prom act: activators of Rab9 promoter. Huh7 Rab9 promoter-luciferase reporter, luminescence, 24 h. Potency, µM (titrated, usually from 9.22 µM), inactives show at the highest dose activation, negative = inhibition, hits mostly activators. actives 2.8% (n = 320,000). AID 485297; note: % of control where 0% means no effect; nearly all actives have a fitted effect of over 60% in size
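Luciferase signal after 10 min detection reagent at ambient indicates Rab9 promoter upregulation; stably transfected Huh7 cells were treated 24 h with compound in DMSO at 37 °C, 5% CO2.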
KinaseGlo FLuc: blocks Kinase-Glo luciferase, a counter-screen artifact | Q27757 | Kinase-Glo luciferase, ATP luminescence, 8 min | Potency, µM (top dose mostly 38.3 µM), without a hit: top-dose activity change, negative = inhibition, usual class: inhibitors | actives 0.28% (n = 200,000) | AID 1379; note: % is set by controls: 0 for no effect and ±100 for the full control effect; nearly all actives have a fitted effect of over 60% in size
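Inhibition of Kinase-Glo luciferase light generation was assessed at 10 uM ATP in pH 7.2 imidazole buffer, with luminescence measured after eight minutes at ambient temperature.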
ELG1 genotox: inducers of genotoxicity in HEK293T ELG1-luciferase cells. HEK293T ELG1-luciferase reporter, luminescence, 16 h. Potency, µM (top dose mostly 46 µM), inactives show at the top dose activity change, positive = activation, usual class: activators. actives 1.3% (n = 330,000). AID 504466; note: % of control where 0% means no effect; nearly all actives have a fitted effect of over 60% in size
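Step 1: seed 2,000 HEK293T ELG1-luciferase cells per well. Step 2: add compound or DMSO, incubate 16 hr at 37 °C. Step 3: ONE-Glo, 30 min at room temperature, read luminescence.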
SMN2 splice up: enhancers of SMN2 splice variant expression | HEK293 SMN2-luciferase splicing reporter, luminescence, 30-36 h | Potency, µM (series often up to 46.1 µM), for inactives: top-dose activity change, positive = activation, most hits filed as activators | actives 2.8% (n = 210,000) | AID 1458; note: % of control where 0% means no effect; nearly all actives have a fitted effect of over 55% in size
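qHTS luciferase splicing reporter: luminescence rises when SMN2 exon 7 is included in transfected HEK293 cells. Compound exposure lasted 30-36 h at 37C, with 4.5 mM final sodium butyrate as control, followed by a ONE-Glo read.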
NPC1 prom act: activates the NPC1 promoter; Potency, µM (top dose mostly 9.22 µM), for the others: at the top dose activation, most hits filed as activators; AID 485313; Huh7 NPC1 promoter luciferase reporter, 24 h; actives 2.4% (n = 320,000); note: % of control where 0% means no effect; nearly all actives have a fitted effect of over 60% in size
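Luminescence from an NPC1 promoter-driven luciferase reporter in stably transfected Huh7 cells was measured after 24 h compound treatment at 37 °C, followed by 10 min ambient incubation with luciferase detection reagent.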
FLuc counter: inhibits or activates purified firefly luciferase, miR-21 counter-screen | AID 588342 | purified FLuc, Km substrates, luminescence inhibition | P08659 | Potency, µM (doses to about 57.5 µM), for inactives: top-dose activity change, negative = inhibition, usual class: inhibitors | actives 6.9% (n = 360,000);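 note: plate controls were vehicle for no effect and reference inhibitor for full effect; nearly all actives have a fitted effect of over 55% in size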
Target sequence (P08659 whole entry, looked up): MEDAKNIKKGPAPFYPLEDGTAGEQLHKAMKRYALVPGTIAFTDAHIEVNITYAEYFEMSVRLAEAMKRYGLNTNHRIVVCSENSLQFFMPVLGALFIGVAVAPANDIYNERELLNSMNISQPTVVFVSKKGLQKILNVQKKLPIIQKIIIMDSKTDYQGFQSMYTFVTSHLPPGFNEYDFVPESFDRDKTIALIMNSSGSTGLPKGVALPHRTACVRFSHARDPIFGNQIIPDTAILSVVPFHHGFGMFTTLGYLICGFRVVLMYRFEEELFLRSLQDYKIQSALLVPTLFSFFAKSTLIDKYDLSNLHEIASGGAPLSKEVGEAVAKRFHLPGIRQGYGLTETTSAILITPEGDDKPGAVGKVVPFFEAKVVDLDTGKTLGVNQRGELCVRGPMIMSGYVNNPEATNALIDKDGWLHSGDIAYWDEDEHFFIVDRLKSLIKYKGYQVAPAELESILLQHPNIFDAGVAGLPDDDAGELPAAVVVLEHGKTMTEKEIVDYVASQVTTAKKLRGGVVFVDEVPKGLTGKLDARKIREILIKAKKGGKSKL
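Purified P. pyralis luciferase (10nM final) with 10uM D-luciferin and 10uM ATP (Km levels) in 50mM Tris acetate pH 7.5, 10mM Mg acetate, 0.01% Tween-20, 0.05% BSA; qHTS 6-point titration, ~60 µM downward; luminescence read.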
* marks the source's active call; other numbers are inactive results; u = inconclusive; x = no result shown; ! = not confirmed by another sample; [ ] = dose if it differs, or a comment. Sampled rows, rich in hits. Any-hit rate of the full collection: about 7.5%. Calls come from the whole dose curve; as a rule, active = well fitted curve in the direction sought with a large enough effect; inconclusive = small, poorly fitted or top-dose-only effect, or another doubt; inactive = no such curve, though single readings can be large; an effect the other way counts as inactive or inconclusive. Potency is the fitted concentration of half-maximal effect.

SMILES | Rab9 prom act | KinaseGlo FLuc | ELG1 genotox | SMN2 splice up | NPC1 prom act | FLuc counter
O=[N+]([O-])c1nn(-c2ccc3c(c2)OCCO3)n(O)c1=NCCCO | 2µM* | -2.5% | 4.4% | 18.1% | u | -19.5%
C=CCNc1nc(-c2ccc(OC)cc2OC)cs1 | 3.16µM* | -0.1% | u | u | 2.82µM* | 12µM*
COc1ccc(OC)c(/C=N/NC(=O)c2cc3c(OC)cc(OC)cc3[nH]2)c1 | 3.1% | x | -9.7% | x | 9.0% | 15.1µM*
Cc1ccc2nc(C)cc(N/N=C/c3cccnc3)c2c1 | -3.6% | -2.3% | 1.9% | x | 0.4% | -0.3%
COc1ccc(NC(=O)CSc2ccc3nc(-c4ccccc4)cn3n2)cc1OC | x | x | x | x | x | -18.3%
COc1ccc(C(=O)OCC(=O)c2ccc(C3CCCCC3)cc2)cc1 | -23.8% | 1.9% | 6.51µM* | -84.5% | -10.5% | -13.4%
c1ccc(Cc2cc(-c3ccccc3)on2)cc1 | u | -1.6% | u | u | 27.5% | 12µM*
CCOC(=O)c1c(C)c(C(=O)Nc2ccc(N(C)C)cc2)c(C)n1CC | 3.9% | -3.5% | 3.6% | -6.9% | -12.5% | 15.1µM*
CN(C)/N=N\c1nc[nH]c1C(N)=O | x | 2.0%[17.1 µM] | x | -15.7%[20.6 µM] | x | x
COc1ccc(Nc2n[nH]c(C)c2[N+](=O)[O-])cc1 | 3.55µM* | -2.7% | u | 28.9% | 22.3% | u
CCCCOC(=O)Nc1ccc(S(=O)(=O)Nn2cnnc2)cc1 | -3.2% | 1.2% | 0.0% | 3.6% | -1.8% | -7.9%
Cn1c(NC(=S)Nc2ccccc2)nc2ccccc21 | u | -5.1% | u | 8.91µM* | u | 6.75µM*
COc1cccc(NC(=O)/C=C/c2ccco2)c1 | 2.51µM* | u | u | 12.6µM* | u | 10.7µM*
Cn1c(SCc2ccccc2F)nnc1-c1ccccn1 | 2.24µM* | -4.9% | u | 11.2µM* | 3.98µM* | u
COC(=O)CN(C#N)c1nc(NCc2ccccc2)nc(OC)n1 | -4.5% | x | 12.8% | x | -12.7% | -0.9%
O=C(CNc1ccccc1)N/N=C/c1ccc2c(c1)OCCO2 | 0.2% | 4.0% | 0.8% | u | 1.6% | 9.53µM*
NC(=O)C1CCN(c2nc(-c3ccc4ccccc4c3)cs2)CC1 | u | x | 5.8% | x | 2µM* | 12µM*
CC(=O)Nc1ccc(Nc2nc(-c3cc4ccccc4oc3=O)cs2)cc1 | u | x | u | x | u | 5.36µM*
Cc1c(CC(=O)O)c(=O)oc2cc(OCc3ccc(F)cc3F)ccc12 | -2.3% | x | 3.1% | x | 1.2% | 16.9µM*
O=C(Nc1cccc(Cl)c1)NC1CC2CCC1C2 (stereo unspecified) | 15.8% | x | 9.8% | x | 26.2% | 23.9µM*
COc1ccc(O)c(/C=N/NC(=O)c2ccc(N3CCCC3=O)cc2)c1 | -15.8% | x | -3.4% | x | -34.2% | -12.3%
CN(Cc1ccco1)C(=O)c1ccc2c(c1)N(Cc1ccccc1F)C(=O)c1ccccc1S2 | x | x | x | x | x | -19.2%
COc1ccc(NC(=O)Nc2ccc(C(C)C)cc2)cc1 | u | x | 11.6% | x | 23.8% | u
CC(C)Oc1ccc(CNC(=O)c2cccc(NC(=O)c3nsc4ccccc34)c2)cc1 | x | x | x | x | x | 9.53µM*
CCOC(=O)c1sc(NC(=O)c2ccccc2)cc1C | 0.708µM* | -13.5% | 1.26µM* | 11.2µM* | 1.58µM* | 1.07µM*
SMILES | Rab9 prom act | KinaseGlo FLuc | ELG1 genotox | SMN2 splice up | NPC1 prom act | FLuc counter
Cc1nnc(SCc2ccc(Cl)cc2Cl)[nH]c1=O | -0.8% | 3.9% | u | 9.6% | -0.2% | u
CC1=NN(c2ccccc2)C(=O)[C@@H]1N=Nc1ccc(S(N)(=O)=O)cc1 | x | 0.2%[7.66 µM] | x | -7.7%[9.22 µM] | x | x
COc1ccccc1OCC(=O)Nc1ccc2c(c1)OCO2 | 21.4% | x | 25.0% | x | u | 15.1µM*
COc1cccc(OCC(=O)Nc2c3c(nn2-c2ccc(F)cc2)CS(=O)(=O)C3)c1 | 2.7% | x | -3.8% | x | -5.0% | 4.5%
Cc1ccc(NC(=O)C2CCCN(C(=O)Nc3ccc(F)cc3)C2)cc1 (stereo unspecified) | u | x | 15.8% | x | -0.3% | -3.2%
CC(=O)Nc1ccc(NC(=O)CSc2nnc(NC(=O)c3ccco3)s2)cc1 | 15.7% | x | 6.0% | x | 8.4% | 16.9µM*
COc1ccc(CNCc2c(C(=O)O)c(C)n(Cc3ccccc3C)c2C)c(OC)c1 | x | x | x | -1.3% | x | -11.0%
COc1ccc(-c2csc(NC(=O)C3=COCCO3)n2)c(OC)c1 | u | x | 20.6µM* | x | u | 23.9µM*
Cc1ccc(OCn2c(=O)sc3ccccc32)cc1 | u | -1.3% | 16.4µM* | u | u | 23.9µM*
COC(=O)c1ccc(COc2ccc(Cl)cc2)o1 | 20.4% | x | 8.0% | x | 15.7% | u
Cc1ccc(CNC(=O)c2ccc3c(c2)N(Cc2cccc(Cl)c2)C(=O)CS3)cc1 | x | x | x | -8.2% | x | -7.3%
O=C(Nc1ccc(OCC(=O)N2CCN(S(=O)(=O)c3ccccc3)CC2)cc1)c1ccco1 | -0.8% | -6.7% | -4.3% | 22.1% | 3.4% | 10.7µM*
Cc1ccc(-c2n[nH]c(=O)c3ccccc23)cc1S(=O)(=O)N(C)C | -0.1% | x | 2.7% | x | -1.0% | -0.9%
Cc1sc2ncnc(OCC(=O)NC3CCS(=O)(=O)C3)c2c1C (stereo unspecified) | 12.3% | x | 1.8% | x | -3.2% | 3.2%
Cc1ccc(-c2c(CN3CCN(c4cc(Cl)ccc4C)CC3)csc2C)cc1 | x | x | x | x | x | -3.7%
C=CC(C)N1C(=O)S/C(=C\c2ccc(N3CCOCC3)cc2C)C1=O (stereo unspecified) | u | 1.3% | u | -37.6% | u | 10.7µM*

Bioassay records (PubChem)
